Laboratory results taken from PubChem BioAssay (NCATS).
A number with no mark means an inactive call. Records with an inconclusive call do not appear. Where a call stands in place of a potency, no number is given. The source made the active and inactive calls. Unless noted, calls come from the whole dose curve; as a rule, active = well fitted curve in the direction sought with a large enough effect; inconclusive = small, poorly fitted or top-dose-only effect, or another doubt; inactive = no such curve, though single readings can be large; an effect the other way counts as inactive or inconclusive.

Key:
[1] = molecular target: Lysosomal acid glucosylceramidase (Homo sapiens) (UniProt P04062); assay: Glucocerebrosidase-p2 (AID 348; in the data active = potency below about 10 µM; note: potency is the fitted concentration of half-maximal effect); conditions: purified GBA, blue fluorogenic substrate, 40 min
Chain of Lysosomal acid glucosylceramidase (Homo sapiens) (P04062 whole entry, looked up): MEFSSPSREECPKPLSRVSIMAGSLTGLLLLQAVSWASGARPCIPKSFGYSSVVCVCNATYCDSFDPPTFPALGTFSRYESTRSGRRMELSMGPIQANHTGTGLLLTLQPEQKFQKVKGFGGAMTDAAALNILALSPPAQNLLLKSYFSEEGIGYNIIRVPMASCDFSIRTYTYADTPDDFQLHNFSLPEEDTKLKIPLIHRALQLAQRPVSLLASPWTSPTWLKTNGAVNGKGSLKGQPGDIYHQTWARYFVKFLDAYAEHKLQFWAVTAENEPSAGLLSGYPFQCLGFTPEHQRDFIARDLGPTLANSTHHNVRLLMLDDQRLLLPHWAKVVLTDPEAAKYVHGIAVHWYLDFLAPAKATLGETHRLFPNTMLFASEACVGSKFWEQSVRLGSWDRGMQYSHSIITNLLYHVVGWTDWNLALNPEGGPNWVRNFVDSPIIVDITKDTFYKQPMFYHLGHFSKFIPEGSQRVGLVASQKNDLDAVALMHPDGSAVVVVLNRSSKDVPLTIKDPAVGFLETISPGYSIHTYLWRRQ
Procedure, shortened: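 Normal human glucocerebrosidase (0.2 nM) with blue fluorogenic substrate (80 uM final) in citrate/phosphate pH 5.9 with 10mM sodium taurocholate, 0.01% tween-20; 40 min RT, NaOH/glycine stop; fluorescence Ex 365/Em 440; AC50 from a titration from 0.6 nM upwards.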

[2] = AP1 Signaling Pathway (AID 357; active = well fitted curve in either direction with a large enough effect, not every such curve was filed as active;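 note: ME-180 reporter cells stimulated with EGF at its EC50 level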); conditions: ME-180 AP-1-bla reporter, EGF-induced, beta-lactamase ratio, 5 h; at 7.69 µM (top of the series) unless noted
Procedure, shortened: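 Cells are seeded overnight, exposed to compound titrations and an EC50 level of EGF for 5 hours at 37 °C, then loaded with CCF4 dye for 2.5 hours. Beta-lactamase activity under the AP-1 element is read as a blue/green ratio.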

[3] = molecular target: Cytochrome P450 1A2 (Homo sapiens) (UniProt P05177); assay: p450-cyp1a2 (AID 410; calls by dose curve; note: potency is the fitted concentration of half-maximal effect); conditions: recombinant CYP1A2, luciferin-ME demethylation, luminescence; series mostly up to 57 µM
Chain of Cytochrome P450 1A2 (Homo sapiens) (P05177 whole entry, looked up): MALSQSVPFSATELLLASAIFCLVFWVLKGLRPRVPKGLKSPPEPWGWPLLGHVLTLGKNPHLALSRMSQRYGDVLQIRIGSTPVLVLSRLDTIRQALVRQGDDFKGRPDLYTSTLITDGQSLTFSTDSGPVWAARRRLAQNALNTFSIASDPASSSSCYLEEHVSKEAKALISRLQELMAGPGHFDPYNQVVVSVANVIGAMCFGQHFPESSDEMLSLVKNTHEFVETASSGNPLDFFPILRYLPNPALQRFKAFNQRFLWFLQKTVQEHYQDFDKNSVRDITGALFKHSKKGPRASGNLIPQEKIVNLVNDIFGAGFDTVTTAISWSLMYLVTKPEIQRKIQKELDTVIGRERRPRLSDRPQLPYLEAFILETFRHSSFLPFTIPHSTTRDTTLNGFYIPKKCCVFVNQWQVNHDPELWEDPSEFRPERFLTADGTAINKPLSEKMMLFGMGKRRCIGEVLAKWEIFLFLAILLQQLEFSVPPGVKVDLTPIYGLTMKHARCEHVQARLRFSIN
Procedure, shortened: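 Read-out is luminescence from luciferin produced by CYP1A2 demethylation of Luciferin-ME (100uM, at Km). Detection reagent stopped the 60 min NADPH-dependent reaction; signals were normalized to 57 uM furafylline.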

[4] = NFAT Signaling Pathway (AID 444; active = well fitted curve in either direction with a large enough effect, not every such curve was filed as active;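 note: carbachol stimulus at about its EC50 of 1 µM final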); conditions: Jurkat NFAT-bla M1, carbachol, beta-lactamase ratio, 5 h; at 7.69 µM (top of the series) unless noted
Procedure, shortened: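 Read-out: CCF4 FRET ratio (460 nm/530 nm) after 1 h RT dye loading, used for %activity and AC50 from titration series. Cells: Jurkat NFAT-β-lactamase/M1 line, treated with compound plus 1 uM carbachol for 5 h, 37 °C.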

[5] = Stat Signaling Pathway (AID 446; active = well fitted curve in either direction with a large enough effect, not every such curve was filed as active;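 note: ME-180 cervical cancer cells given 40 pM IL-6 alongside compound; SIE-controlled beta-lactamase reporter measured as 460/530 nm FRET emission ratio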); conditions: ME-180 SIE beta-lactamase reporter, IL-6 stimulated, 5 h; at 7.69 µM (top of the series) unless noted
Procedure, shortened: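 Compound effects on IL-6-induced STAT reporter activity were measured in ME-180 cells. After overnight culture, cells were co-treated with 40 pM IL-6 for 5 hrs before beta-lactamase substrate loading at room temperature.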

[6] = molecular target: Glucocorticoid receptor (Homo sapiens) (UniProt P04150); assay: GR-GFP Redistribution (AID 450;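 active = compounds whose dose series gives a full or clear partial fitted curve of increased nuclear translocation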; note: potency is the fitted concentration of half-maximal effect); conditions: U2OS GR-GFP nuclear translocation, laser cytometry, 2 h
Chain of Glucocorticoid receptor (Homo sapiens) (P04150 whole entry, looked up, the tested form may be a part): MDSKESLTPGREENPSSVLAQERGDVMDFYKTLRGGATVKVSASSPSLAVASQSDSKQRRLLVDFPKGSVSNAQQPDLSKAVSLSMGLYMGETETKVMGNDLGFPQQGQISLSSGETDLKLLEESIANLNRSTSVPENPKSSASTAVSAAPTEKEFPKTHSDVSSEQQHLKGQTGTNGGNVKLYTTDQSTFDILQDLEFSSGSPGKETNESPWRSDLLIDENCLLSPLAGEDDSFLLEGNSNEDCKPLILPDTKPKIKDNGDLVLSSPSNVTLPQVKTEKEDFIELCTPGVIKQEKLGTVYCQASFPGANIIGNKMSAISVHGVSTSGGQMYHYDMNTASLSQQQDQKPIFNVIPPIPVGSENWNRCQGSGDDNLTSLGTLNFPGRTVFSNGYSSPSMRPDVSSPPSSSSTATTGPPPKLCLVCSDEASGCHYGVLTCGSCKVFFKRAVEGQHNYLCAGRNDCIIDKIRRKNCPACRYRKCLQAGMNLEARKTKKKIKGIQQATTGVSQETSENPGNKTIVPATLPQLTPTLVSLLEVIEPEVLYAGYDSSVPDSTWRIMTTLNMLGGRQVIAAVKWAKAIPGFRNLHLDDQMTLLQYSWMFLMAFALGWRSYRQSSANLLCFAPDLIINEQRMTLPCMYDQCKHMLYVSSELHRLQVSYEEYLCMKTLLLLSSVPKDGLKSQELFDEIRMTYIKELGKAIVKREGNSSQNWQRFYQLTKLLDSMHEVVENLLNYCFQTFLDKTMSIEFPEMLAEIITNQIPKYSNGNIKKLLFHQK

[7] = molecular target: Glucocorticoid receptor (Homo sapiens) (UniProt P04150); assay: GR-EFC Redistribution (AID 451; calls by dose curve; note: potency is the fitted concentration of half-maximal effect); conditions: CHO-K1 GR-EFC translocation, beta-gal luminescence, 2 h
Procedure, shortened: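 Translocation of GR-ED fusion to nuclear EA restores b-gal, read by luminescence after 1 h room-temperature detection. Engineered CHO-K1 biosensor cells, 1,000/well, exposed 2 h at 37 C to titrations up to 46 uM final.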

[8] = molecular target: Mitogen-activated protein kinase 10 (Mus musculus) (UniProt Q61831); assay: JNK3 AlphaScreen Assay (AID 530; active = well fitted curve in either direction with a large enough effect, not every such curve was filed as active;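 note: kinase came from lysate of stimulated human HepG2 cells; signal reports phosphorylation of biotinylated GST-cJun 1-79 at Ser73 with 10 µM ATP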); conditions: JNK3 lysate, c-Jun phosphorylation; series mostly up to 57.1 µM
Procedure, shortened: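 Kinase buffer: 20 mM Tris-HCl pH 7.6, 10 mM MgCl2, 1 mM DTT, 0.1 mM Na3VO4, 0.01% Tween-20; ATP 10 uM. Substrate biotin-GST-cJun(1-79), enzyme from activated HepG2 lysates. Detection by Ser73 phospho-antibody AlphaScreen.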

[9] = molecular target: Cytochrome P450 2C9 (Homo sapiens) (UniProt P11712); assay: qHTS Assay for Inhibitors and Substrates of Cytochrome P450 2C9 (AID 883); conditions: recombinant CYP2C9, luciferin-H luminescence, 60 min; series mostly up to 57.1 µM; note: nearly all actives have a fitted effect of over 60% in size
Procedure, shortened: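 Luminescent read-out of deoxyluciferin hydroxylation, normalized to 57uM sulphaphenazole (AC100). Reaction: 10nM enzyme, 100uM Luciferin-H (equal to KM), 25mM KPO4, 10 min compound preincubation, then 60 min with NADPH regeneration, both at 37C.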

[10] = molecular target: Cytochrome P450 3A4 (Homo sapiens) (UniProt P08684); assay: qHTS Assay for Activators of Cytochrome P450 3A4 (AID 885); conditions: recombinant CYP3A4, Luciferin-PPXE luminescence, 60 min; series mostly up to 57.1 µM; note: nearly all actives have a fitted effect of over 65% in size; note: potency is the fitted concentration of half-maximal effect
Chain of Cytochrome P450 3A4 (Homo sapiens) (P08684 whole entry, looked up): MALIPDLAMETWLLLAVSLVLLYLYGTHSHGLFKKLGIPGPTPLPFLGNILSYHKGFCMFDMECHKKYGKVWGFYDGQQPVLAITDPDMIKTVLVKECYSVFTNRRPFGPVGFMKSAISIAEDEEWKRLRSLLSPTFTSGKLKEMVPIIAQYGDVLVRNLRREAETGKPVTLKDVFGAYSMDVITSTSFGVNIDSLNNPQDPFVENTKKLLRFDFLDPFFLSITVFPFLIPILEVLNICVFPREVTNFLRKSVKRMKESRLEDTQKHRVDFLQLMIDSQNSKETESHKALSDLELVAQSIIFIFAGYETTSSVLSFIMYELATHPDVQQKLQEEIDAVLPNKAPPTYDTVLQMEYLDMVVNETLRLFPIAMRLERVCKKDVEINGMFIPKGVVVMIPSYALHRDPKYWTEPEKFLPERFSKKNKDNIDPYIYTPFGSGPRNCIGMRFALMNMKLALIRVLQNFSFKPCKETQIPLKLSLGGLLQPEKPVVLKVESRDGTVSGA
Procedure, shortened: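 CYP3A4 activity: Luciferin-PPXE O-dealkylation, 25uM substrate, 200mM KPO4, RT throughout. Read-out is luciferase luminescence; higher values reflect activation.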

[11] = molecular target: Dual specificity protein kinase CLK4 (Homo sapiens) (UniProt Q9HAZ1); assay: qHTS Assay for Inhibitors of CDC-like Kinase 4 (Kinase-Glo Assay) (AID 1770); conditions: recombinant Clk4, Kinase-Glo ATP depletion luminescence; series mostly up to 66.7 µM; note: nearly all actives have a fitted effect of over 65% in size
Chain of Dual specificity protein kinase CLK4 (Homo sapiens) (Q9HAZ1 whole entry, looked up): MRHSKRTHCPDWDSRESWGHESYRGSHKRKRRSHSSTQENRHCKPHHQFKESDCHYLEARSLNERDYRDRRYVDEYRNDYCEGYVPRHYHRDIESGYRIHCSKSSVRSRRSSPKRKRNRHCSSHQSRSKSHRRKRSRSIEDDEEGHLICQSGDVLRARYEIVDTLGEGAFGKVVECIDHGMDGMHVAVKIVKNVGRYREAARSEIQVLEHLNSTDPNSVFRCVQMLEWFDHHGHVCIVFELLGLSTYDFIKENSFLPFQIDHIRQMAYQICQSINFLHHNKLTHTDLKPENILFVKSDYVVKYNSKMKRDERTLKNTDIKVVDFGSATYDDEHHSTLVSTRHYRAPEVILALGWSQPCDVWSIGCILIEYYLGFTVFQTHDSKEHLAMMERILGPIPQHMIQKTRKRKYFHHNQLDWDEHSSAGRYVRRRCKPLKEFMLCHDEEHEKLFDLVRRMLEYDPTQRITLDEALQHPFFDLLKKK
Procedure, shortened: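 Inhibition was judged from remaining ATP, measured by Ultra-Glo luciferase bioluminescence after Clk4 (25 nM) had acted on RS peptide at 1 uM ATP for 4.5 hours, room temperature.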

[12] = molecular target: Dual specificity protein kinase CLK4 (Homo sapiens) (UniProt Q9HAZ1); assay: qHTS Assay for Inhibitors of CDC-like Kinase 4 (ADP-Glo Assay) (AID 1771); conditions: recombinant CLK4, ADP-Glo luminescence; series mostly up to 80 µM; note: nearly all actives have a fitted effect of over 70% in size
Procedure, shortened: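 In this ADP-Glo format, 1 uM ATP and 100 uM RS peptide served as substrates for 25 nM Clk4 in Mg2+/EGTA/DTT/Triton buffer; reactions ran 1 hr at room temperature before luminescent ADP quantification.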

[13] = molecular target: Dual specificity protein kinase CLK4 (Homo sapiens) (UniProt Q9HAZ1); assay: qHTS Assay for Inhibitors of CDC-like Kinase 4 (ADP-FP Assay) (AID 1795); conditions: Transcreener ADP fluorescence polarization; series mostly up to 50 µM;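 note: recombinant human CLK4 phosphorylating RS repeat peptide at 1 µM ATP; nearly all actives have a fitted effect of over 60% in size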
Procedure, shortened: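 Inhibition of ADP formation by 6.25 nM Clk4 is measured using 1 uM ATP and 100 uM RS repeat peptide over one hour. Produced ADP displaces a fluorescent tracer from antibody, lowering polarization.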

[14] = Primary qHTS for small molecule stabilizers of the endoplasmic reticulum resident proteome: Secreted ER Calcium Modulated Protein (SERCaMP) assay (AID 1508630); conditions: SH-SY5Y GLuc-SERCaMP (Gaussia luciferase released on ER calcium loss) secretion, thapsigargin, luminescence; series mostly up to 38.4 µM
Procedure, shortened: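 The SH-SY5Y reporter protocol was run at 3 concentrations up to 38.3 uM (primary) or 11 concentrations (follow-up): 16 h compound, 100 nM thapsigargin for 4 h, then extracellular luciferase luminescence.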

[15] = molecular target: Ubiquitin carboxyl-terminal hydrolase 1 (Homo sapiens) (UniProt O94782); assay: Inhibitors of USP1/UAF1: Pilot qHTS (AID 504865); conditions: purified USP1/UAF1, Ub-rhodamine cleavage fluorescence; series mostly up to 54.9 µM;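 note: rhodamine fluorescence freed from ubiquitin-rhodamine substrate followed over time; top concentration of the series differs between compounds; nearly all actives have a fitted effect of over 35% in size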
Chain of Ubiquitin carboxyl-terminal hydrolase 1 (Homo sapiens) (O94782 whole entry, looked up): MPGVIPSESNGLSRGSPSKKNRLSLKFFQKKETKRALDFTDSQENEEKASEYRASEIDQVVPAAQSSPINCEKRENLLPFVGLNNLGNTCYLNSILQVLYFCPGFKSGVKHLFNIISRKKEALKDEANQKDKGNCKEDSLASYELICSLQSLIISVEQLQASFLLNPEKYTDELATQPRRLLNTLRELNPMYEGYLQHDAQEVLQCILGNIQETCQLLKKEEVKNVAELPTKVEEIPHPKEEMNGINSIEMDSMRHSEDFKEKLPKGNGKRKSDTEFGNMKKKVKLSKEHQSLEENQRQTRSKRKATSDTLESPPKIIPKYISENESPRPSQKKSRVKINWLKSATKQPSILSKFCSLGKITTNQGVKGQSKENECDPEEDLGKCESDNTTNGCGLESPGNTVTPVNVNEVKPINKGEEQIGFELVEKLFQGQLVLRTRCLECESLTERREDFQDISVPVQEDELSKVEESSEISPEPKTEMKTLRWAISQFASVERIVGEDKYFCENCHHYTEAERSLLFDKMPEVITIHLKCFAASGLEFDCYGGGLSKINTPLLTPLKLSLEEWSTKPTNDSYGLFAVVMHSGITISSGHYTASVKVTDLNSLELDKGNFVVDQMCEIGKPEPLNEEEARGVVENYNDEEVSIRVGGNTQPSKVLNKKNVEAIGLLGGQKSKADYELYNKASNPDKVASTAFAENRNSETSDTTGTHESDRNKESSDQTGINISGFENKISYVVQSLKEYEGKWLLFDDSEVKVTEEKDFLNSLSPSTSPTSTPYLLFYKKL
Procedure, shortened: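 Kinetic fluorescence assay: 1nM USP1/UAF1, 15 min compound preincubation, then 150nM Ub-Rho; 480/540 nm.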

[16] = molecular target: Cytochrome P450 3A4 (Homo sapiens) (UniProt P08684); assay: qHTS Assay for Inhibitors and Substrates of Cytochrome P450 3A4 (AID 884); conditions: recombinant CYP3A4, Luciferin-PPXE luminescence; series mostly up to 57.1 µM; note: nearly all actives have a fitted effect of over 50% in size; note: potency is the fitted concentration of half-maximal effect
Procedure, shortened: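 Luminescent readout of luciferin produced by CYP3A4 (20 nM) dealkylation of Luciferin-PPXE, 25 uM (its KM). NADPH-driven reaction ran 60 min at RT after 10 min compound preincubation; data scaled to 57 uM ketoconazole as 100% inhibition.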

[17] = molecular target: Cytochrome P450 2C19 (Homo sapiens) (UniProt P33261); assay: qHTS Assay for Inhibitors and Substrates of Cytochrome P450 2C19 (AID 899); conditions: recombinant CYP2C19, luciferin-H EGE luminescence; series mostly up to 57.1 µM; note: potency is the fitted concentration of half-maximal effect; nearly all actives have a fitted effect of over 60% in size
Chain of Cytochrome P450 2C19 (Homo sapiens) (P33261 whole entry, looked up): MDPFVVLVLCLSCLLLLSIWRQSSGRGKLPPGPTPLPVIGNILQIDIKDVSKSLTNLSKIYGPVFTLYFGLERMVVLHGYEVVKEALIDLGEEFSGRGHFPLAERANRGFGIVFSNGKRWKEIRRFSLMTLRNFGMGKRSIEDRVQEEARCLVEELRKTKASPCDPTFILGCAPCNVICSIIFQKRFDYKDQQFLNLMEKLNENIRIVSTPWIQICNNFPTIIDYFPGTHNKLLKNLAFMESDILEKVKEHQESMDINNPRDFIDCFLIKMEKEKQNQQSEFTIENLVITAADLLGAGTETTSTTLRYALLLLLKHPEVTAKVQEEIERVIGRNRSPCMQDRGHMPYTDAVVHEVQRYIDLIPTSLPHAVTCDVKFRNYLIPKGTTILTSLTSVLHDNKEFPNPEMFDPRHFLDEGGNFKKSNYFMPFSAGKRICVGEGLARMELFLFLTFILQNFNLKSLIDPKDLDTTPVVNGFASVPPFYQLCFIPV
Procedure, shortened: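 Luminescence readout of luciferin formed from 10uM Luciferin-H EGE (KM level) by 5 nM CYP2C19 in 50mM KPO4. 60 min NADPH-driven reaction at 37C after 10 min compound preincubation; data scaled to 57uM ketoconazole inhibition.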

[18] = qHTS Assay for Identification of Small Molecule Agonists for Hypoxia Response Element Signaling Pathway (AID 914; active = well fitted activation curve with a large enough effect in the signal ratio, with a control signal flat, not every such curve was filed as active; the % refers to the signal ratio); conditions: ME-180 (cervical carcinoma) HRE-bla reporter, beta-lactamase ratio, CoCl2, 17 h; activation: active compounds read high
Procedure, shortened: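 Cells were plated overnight, pin-dosed with compound in a titration series, co-stimulated with EC50 CoCl2 and incubated 17 hours at 37 degrees Celsius. CCF4 substrate was then loaded, and AC50 values came from the 460nm/530nm ratio.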

[19] = molecular target: 3',5'-cyclic-AMP phosphodiesterase 4B (Homo sapiens) (UniProt Q07343); assay: qHTS Assay for Inhibitors of PDE-IV (AID 607; active = well fitted activation curve with a large enough effect in the main read-out, with a control signal flat, not every such curve was filed as active); conditions: HEK293 ACTOne CNG channel cells, membrane potential fluorescence; series mostly up to 22.9 µM
Chain of 3',5'-cyclic-AMP phosphodiesterase 4B (Homo sapiens) (Q07343 whole entry, looked up): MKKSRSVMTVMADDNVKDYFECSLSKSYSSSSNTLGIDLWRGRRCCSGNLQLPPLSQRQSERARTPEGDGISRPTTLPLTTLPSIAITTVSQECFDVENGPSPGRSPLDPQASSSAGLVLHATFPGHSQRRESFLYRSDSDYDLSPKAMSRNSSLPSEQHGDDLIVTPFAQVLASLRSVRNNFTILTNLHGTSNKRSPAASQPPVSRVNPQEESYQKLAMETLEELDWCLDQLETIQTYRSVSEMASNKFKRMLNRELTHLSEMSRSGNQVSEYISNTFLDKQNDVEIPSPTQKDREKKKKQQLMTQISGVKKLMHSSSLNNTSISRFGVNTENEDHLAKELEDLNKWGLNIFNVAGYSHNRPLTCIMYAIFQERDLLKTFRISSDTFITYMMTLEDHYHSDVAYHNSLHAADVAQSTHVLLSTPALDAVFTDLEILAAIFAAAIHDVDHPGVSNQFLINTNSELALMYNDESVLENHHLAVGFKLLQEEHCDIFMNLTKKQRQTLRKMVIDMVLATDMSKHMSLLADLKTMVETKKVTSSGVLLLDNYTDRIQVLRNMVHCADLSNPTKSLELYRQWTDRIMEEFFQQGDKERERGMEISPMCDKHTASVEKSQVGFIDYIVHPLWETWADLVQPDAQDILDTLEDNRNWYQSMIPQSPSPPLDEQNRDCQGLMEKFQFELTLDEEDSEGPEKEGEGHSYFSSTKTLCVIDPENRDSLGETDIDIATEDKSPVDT
Procedure, shortened: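 ACTOne HEK293 cells carry a modified cAMP-gated CNG channel and express endogenous PDE4; plated 1000 cells/well, compounds up to 22.9 uM final. Membrane-potential dye fluorescence (ex 535/em 590) was read; parental cells received 10 uM forskolin + 100 uM RO 20-1724.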

Row | Compound | Potency [1] | activity change, negative = inhibition [2] | Potency [3] | activity change, negative = inhibition [4] | activity, negative = inhibition [5] | Potency [6] | Potency [7] | Potency [8] | Potency [9] | Potency [10] | Potency [11] | Potency [12] | Potency [13] | outcome [14] | Potency [15] | Potency [16] | Potency [17] | activation [18] | Potency [19]
1 | COc1ncc2nc(-c3cn(C)c4ccccc34)c(=O)n(-c3ccccc3)c2n1 | > 11.4 µM | -0.341% | 5.01 µM (active) | -18.5% | 6.13% | > 9.22 µM | > 46 µM | inactive | inactive | inactive | inactive | inactive | inactive | inactive |  |  |  |  | 
2 | c1ccc(CNc2nc(-c3ccc4c(c3)OCO4)nc3ccccc23)cc1 | > 11.4 µM | -7.19% | 0.501 µM (active) | -23.9% | -13% | > 46 µM | > 46 µM | inactive |  | inactive | inactive | inactive | inactive | inactive | inactive |  |  |  | 
3 | COc1ccccc1CCn1c(=O)c(-c2cccc(Cl)c2)nc2cncnc21 | > 11.4 µM | -3.94% | 0.316 µM (active) | -27.9% | -13% | > 9.22 µM | > 46 µM | inactive |  | inactive | inactive | inactive | inactive | inactive | inactive | 6.31 µM (active) | 0.251 µM (active) | -1.79% | 
4 | COc1ccc(-n2c(=O)c(-c3cccc(Cl)c3)nc3cncnc32)cc1 | > 11.4 µM | -20.5% | 1 µM (active) | -14.1% | -4.36% |  | > 46 µM | inactive |  | inactive | inactive | inactive | inactive | inactive | inactive |  |  |  | inactive
5 | O=c1c(-c2ccc(Cl)cc2)nc2cnc(N3CCOCC3)nc2n1CCc1ccccc1 | > 11.4 µM | 87.9% [activator] (active) | 2 µM (active) | 112% [activator] (active) |  | > 9.22 µM | > 46 µM | inactive |  | 15.8 µM (active) | inactive | inactive | inactive | inactive | inactive | inactive |  |  | inactive
6 | COc1ccccc1-c1cncnc1NCc1cnc(C)cn1 | > 11.4 µM | -7.64% | 20 µM (active) | 2.58% | 4.26% |  | > 46 µM | inactive |  | inactive | inactive | inactive | inactive | inactive | inactive | 1.26 µM (active) |  |  | inactive
